# Measurements as given in the supplement of paper PMC9135407.
# Several values for one entry are separate records, joined by “and”; a condition that tells them apart may be missing. Equal values may be shown once. Where a name gives a salt, the structure may show the parent alone. Out of some 5,800 compounds screened, about 620 (11%) showed activity. The entries come from a sample that favours actives as a whole. A number with no mark means an inactive call.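 How the source made its calls: active = score above a cut-off or among the top three wells of a plate; in these data no inactive exceeds 0.85.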
# Tested on: primary human hepatic stellate cells (donor 1)
# Assay: scaled lipid accumulation score (0 = DMSO-like, 1 = nortriptyline-like); higher = stronger HSC inactivation (lipid re-accumulation), active = hit call of the paper
# Conditions: 48 h
# [1] = library stock concentration: 10 mM
# [2] = library stock concentration: 1 mM
# [3] = library stock concentration: 80 uM
# [4] = library stock concentration: 400 uM
# [5] = library stock concentration: 2 mM
# [6] = library stock concentration: 3.33 mM
compound,measurement,setting,value
CC(C1=C(CCN(C)C)Cc2ccccc21)c1ccccn1 (stereo in doubt) [(S)-(+)-Dimethindene maleate],scaled lipid accumulation score,[1],0.162
CCCCCC(O)/C=C/C=O (stereo unspecified) [4-hydroxy Nonenal],scaled lipid accumulation score,[2],≤ 0
CNC(=O)c1ccccc1Sc1ccc2c(/C=C/c3ccccn3)n[nH]c2c1 [Axitinib],scaled lipid accumulation score,[3],≤ -0.001
same,scaled lipid accumulation score,[4],≤ -0.001
same,scaled lipid accumulation score,[5],≤ -0.001
same,scaled lipid accumulation score,[6],≤ 0
same,scaled lipid accumulation score,[1],≤ 0 and ≤ -0.001
CNC(=O)c1ccccc1Sc1ccc2c(/C=C/c3ccccn3)n[nH]c2c1,scaled lipid accumulation score,[4],0.07
same,scaled lipid accumulation score,[5],≤ -0.005
same,scaled lipid accumulation score,[1],0.024
Cc1cc(C(=O)Nc2cc(Nc3ccc4c(/C=C/c5ccccn5)n[nH]c4c3)ccc2F)n(C)n1 [listing 1 of 2 here],scaled lipid accumulation score,[1],1.61 (active)
Cc1cc(C(=O)Nc2cc(Nc3ccc4c(/C=C/c5ccccn5)n[nH]c4c3)ccc2F)n(C)n1 [listing 2 of 2 here],scaled lipid accumulation score,[4],0.035
same,scaled lipid accumulation score,[5],0.724
CCCCC[C@H](O)CC[C@@H]1[C@H]2Cc3cccc(OCC(=O)O)c3C[C@H]2C[C@H]1O [Treprostinil],scaled lipid accumulation score,[2],0.05
CCCC(=O)[O-].[Na+] [Sodium Butyrate],scaled lipid accumulation score,[2],≤ 0
CCCCCCCCCCOCCC(=O)O [4-Oxatetradecanoic acid],scaled lipid accumulation score,[2],0.156
C1=N/C2=N/c3ccc(OCCN4CCCC4)c(c3)COC/C=C/COCc3cccc(c3)C(=C1)N2 [Pacritinib (SB1518)],scaled lipid accumulation score,[6],0.536
same,scaled lipid accumulation score,[1],0.41
C1=N/C2=N/c3ccc(OCCN4CCCC4)c(c3)COC/C=C/COCc3cccc(c3)C(=C1)N2 [Pacritinib],scaled lipid accumulation score,[3],0.184
same,scaled lipid accumulation score,[4],0.686
same,scaled lipid accumulation score,[5],0.473
C1=CCOCc2cc(ccc2OCCN2CCCC2)Nc2nccc(n2)-c2cccc(c2)COC1 [Pacritinib],scaled lipid accumulation score,[1],0.932 (active)
Cn1c(N2CCCCS2(=O)=O)nc(C(=O)NCc2ccc(F)cc2)c(O)c1=O,scaled lipid accumulation score,[6],0.024
same,scaled lipid accumulation score,[1],≤ 0
NCCNc1ncc(C(N)=O)c(Nc2cccc(C(F)(F)F)c2)n1 [Syk Inhibitor II],scaled lipid accumulation score,[6],0.589
CC1c2ccccc2CN1CC1=NCCN1 (stereo unspecified),scaled lipid accumulation score,[1],0.014
CCCCC[C@H](O)/C=C/[C@H]1C2COC(C2)[C@@H]1C/C=C/CCCC(=O)O (stereo partly specified),scaled lipid accumulation score,[2],≤ 0
CC[C@@H](C)Nc1cc(C(=O)N[C@H]2C[C@H]3CC[C@@H](C2)N3c2ccc(C(=O)C3CC3)cn2)c(C)cc1C(N)=O,scaled lipid accumulation score,[6],0.762
CC[C@@H](C)Nc1cc(C(=O)NC2CC3CCC(C2)N3c2ccc(C(=O)C3CC3)cn2)c(C)cc1C(N)=O (stereo partly specified),scaled lipid accumulation score,[1],0.853 (active)
NC(=O)c1ccc[n+]([C@@H]2O[C@H](COP(=O)([O-])OP(=O)(O)OC[C@H]3O[C@@H](n4cnc5c(N)ncnc54)[C@H](OP(=O)(O)O)[C@@H]3O)[C@@H](O)[C@H]2O)c1 [Sodium beta-nicotinamide adenine dinucleotide phosphate],scaled lipid accumulation score,[1],≤ -0.027
CC1Nc2ccc(Cl)cc2S(=O)(=O)N1 (stereo unspecified),scaled lipid accumulation score,[1],≤ -0.006
CC(=O)c1ncc([C@@H](O)[C@H](O)[C@H](O)CO)[nH]1 [2-Acetyl-5-tetrahydroxybutyl Imidazole],scaled lipid accumulation score,[2],≤ 0
COc1ccc(/C=C/c2nc(NCCCN(C)C)c3ccccc3n2)cc1,scaled lipid accumulation score,[1],0.387
Cc1[nH]c2ccccc2c1CCNCc1ccc(/C=C/C(=O)NO)cc1 [Panobinostat (LBH589)],scaled lipid accumulation score,[6],0.728
same,scaled lipid accumulation score,[1],0.587
O=c1cc(N2CCNCC2)oc2c(-c3ccccc3)cccc12 [listing 1 of 2 here],scaled lipid accumulation score,[6],0.39
O=c1cc(N2CCNCC2)oc2c(-c3ccccc3)cccc12 [listing 2 of 2 here],scaled lipid accumulation score,[1],1.28 (active)
"O=c1cc(N2CCOCC2)oc2c(-c3ccccc3)cccc12 [LY-294,002 hydrochloride]",scaled lipid accumulation score,[1],0.089
O=c1cc(N2CCOCC2)oc2c(-c3ccccc3)cccc12,scaled lipid accumulation score,[2],0.001
same,scaled lipid accumulation score,[6],≤ 0
same,scaled lipid accumulation score,[1],≤ 0 and 0.005
same,scaled lipid accumulation score,library stock concentration: 16.3 mM,≤ -0.012
CCC1(O)CC2CN(CCc3c([nH]c4ccccc34)[C@@](C(=O)OC)(c3cc4c(cc3OC)N(C)C3[C@]45CCN4CC=C[C@@](CC)([C@@H](OC(C)=O)[C@]3(O)C(=O)OC)[C@H]45)C2)C1.O=S(=O)(O)O (stereo partly specified) [Vinblastine sulfate salt],scaled lipid accumulation score,[1],0.877 (active)
CC[C@]1(O)C[C@H]2CN(CCc3c([nH]c4ccccc34)[C@@](C(=O)OC)(c3cc4c(cc3OC)N(C)[C@H]3[C@@](O)(C(=O)OC)[C@H](OC(C)=O)[C@]5(CC)C=CCN6CC[C@]43[C@@H]65)C2)C1.O=S(=O)(O)O [Vinblastine sulfate],scaled lipid accumulation score,[1],1.67 (active)
CCCCCCCCCCCCCCCCCC(=O)OC(CC(=O)O)C[N+](C)(C)C (racemic) [DL-Stearoylcarnitine chloride],scaled lipid accumulation score,[1],0.037
CCCCCCCCCCCCCCCC(=O)OC[C@H](O)[C@H]1OC(=O)C(O)=C1O [Ascorbyl palmitate],scaled lipid accumulation score,library stock concentration: 4.8 mM,0.002
CC(=O)N[C@@H](CCC(=O)O)C(=O)O [Acetylglutamic acid],scaled lipid accumulation score,[1],≤ 0
CCCCN1CCCC1CNC(=O)c1cc(C#N)c2ccccc2c1OC (stereo unspecified) [Nafadotride],scaled lipid accumulation score,[1],0.668 and 0.214
CS(=O)(=O)c1ccc(-c2nc(-c3ccc(F)cc3)c(-c3ccncc3)[nH]2)cc1,scaled lipid accumulation score,[6],≤ 0
CN(C)CC[C@@H](c1ccc(Br)cc1)c1ccccn1,scaled lipid accumulation score,[1],≤ 0
O=C1NCCc2[nH]c(-c3ccncc3)cc21,scaled lipid accumulation score,[3],≤ -0.016
same,scaled lipid accumulation score,[4],0.1
same,scaled lipid accumulation score,[5],0.125
same,scaled lipid accumulation score,[6],≤ 0
same,scaled lipid accumulation score,[1],0.19
CCCCCCCCCCCCCC(=O)O [Myristic Acid],scaled lipid accumulation score,[2],≤ 0
Cn1c(=O)c(-c2c(Cl)cccc2Cl)cc2cnc(Nc3ccc(N4CCOCC4)cc3)nc21,scaled lipid accumulation score,[1],≤ 0
c1cn2cc(-c3ccc4cn[nH]c4c3)nc(Nc3ccc(N4CCOCC4)cc3)c2n1 [Entospletinib] [listing 1 of 2 here],scaled lipid accumulation score,[3],≤ 0
same,scaled lipid accumulation score,[4],0.023
c1nc2c(NC3CCCCC3)nc(Nc3ccc(N4CCOCC4)cc3)nc2[nH]1 [Reversine],scaled lipid accumulation score,[6],≤ 0
c1cn2cc(-c3ccc4cn[nH]c4c3)nc(Nc3ccc(N4CCOCC4)cc3)c2n1,scaled lipid accumulation score,[6],1.04 (active)
same,scaled lipid accumulation score,[1],0.944 (active)
c1cn2cc(-c3ccc4cn[nH]c4c3)nc(Nc3ccc(N4CCOCC4)cc3)c2n1 [Entospletinib] [listing 2 of 2 here],scaled lipid accumulation score,[5],1.2 (active)
same,scaled lipid accumulation score,[1],1.21 (active)
Cc1cc(N2CCOCC2)ccc1Nc1nc(NC2CCCCC2)c2[nH]cnc2n1,scaled lipid accumulation score,[6],0.091
same,scaled lipid accumulation score,[1],≤ 0
C[N+](C)(C)CCOP(=O)(O)OP(=O)([O-])OC[C@H]1O[C@@H](n2ccc(N)nc2=O)[C@H](O)[C@@H]1O [Citicoline],scaled lipid accumulation score,[1],≤ -0.027
C[N+](C)(C)CCOP(=O)(O)OP(=O)([O-])OC[C@H]1O[C@@H](n2ccc(N)nc2=O)[C@H](O)[C@@H]1O [Cytidine 5'-diphosphocholine sodium salt hydrate],scaled lipid accumulation score,[1],≤ -0.07
CO[C@H]1C=C[C@@]23c4cc5c(cc4CN(C[C@@H]2O)[C@H]3C1)OCO5 [Crinamine],scaled lipid accumulation score,[1],0.74
Cc1ccc(Nc2cc(-c3cccc(N4C(=O)c5ccccc5C4=O)c3)ncn2)cc1NS(C)(=O)=O,scaled lipid accumulation score,[3],0.083
same,scaled lipid accumulation score,[4],≤ -0.016
same,scaled lipid accumulation score,[5],≤ -0.016
same,scaled lipid accumulation score,[1],0.08
CCCCCC(O)/C=C/C1C(O)CC(O)C1CCCCC(CC(=O)O)OC (stereo not drawn) [3-methoxy Prostaglandin F1.alpha.],scaled lipid accumulation score,[2],≤ 0
CCCCCCCCCCCCCCC(=O)N[C@H]1CCOC1=O [N-pentadecanoyl-L-Homoserine lactone],scaled lipid accumulation score,[2],≤ 0
c1ccc2c(c1)CCC[C@H]2Nc1nc2ccccc2[nH]1 [NS8593 hydrochloride],scaled lipid accumulation score,[1],0.362
CCCCNC(=O)NS(=O)(=O)c1ccc(CO)cc1 [4-hydroxy Tolbutamide],scaled lipid accumulation score,[2],0.012
COc1ccc(NS(=O)(=O)c2sc3ccc(Cl)cc3c2C)cc1N1CCNCC1 [listing 1 of 2 here],scaled lipid accumulation score,[1],1.31 (active)
COc1ccc(NS(=O)(=O)c2ccc(I)cc2)cc1N1CCN(C)CC1,scaled lipid accumulation score,[1],0.604
COc1ccc(NS(=O)(=O)c2sc3ccc(Cl)cc3c2C)cc1N1CCNCC1 [listing 2 of 2 here],scaled lipid accumulation score,[6],0.383
CCCCCCCCCCCCCCCCCCCCCC(=O)NCCO [Docosanoyl Ethanolamide],scaled lipid accumulation score,[2],≤ 0
C[C@]12CC[C@@H]3c4ccc(OC(=O)c5ccccc5)cc4CC[C@H]3[C@@H]1CC[C@@H]2O [Estradiol Benzoate],scaled lipid accumulation score,[6],≤ 0
same,scaled lipid accumulation score,[1],0.155
C[C@]12CC[C@@H]3c4ccc(OC(=O)c5ccccc5)cc4CC[C@H]3[C@@H]1CC[C@@H]2O [Estradiol benzoate],scaled lipid accumulation score,library stock concentration: 5.3 mM,≤ 0
COc1ccc2c(c1)CCC1C2CCC2(C)C(NCCCCCCN3C(=O)C=CC3=O)CCC12 (stereo unspecified),scaled lipid accumulation score,[2],≤ 0
same,scaled lipid accumulation score,[1],0.397
COc1ccc2c(c1)CCC1C2CC[C@@]2(C)C1CC[C@@H]2NCCCCCCN1C(=O)CCC1=O (stereo partly specified),scaled lipid accumulation score,[1],0.875 (active)
CN1c2cc(O)c(N=NC(N)=O)cc2CC1S(=O)(=O)O (stereo unspecified) [Carbazochrome sodium sulfonate (AC-17)],scaled lipid accumulation score,[6],≤ 0
same,scaled lipid accumulation score,[1],≤ 0
c1ccc(CNc2nc(NCc3ccccc3)c3ccccc3n2)cc1,scaled lipid accumulation score,[6],0.706
same,scaled lipid accumulation score,[1],0.074
